Shown are actives, neighbours in structure and some others; about 6.2% of the full set was active somewhere.
Gal4-VP16 FLuc = VP16 counterscreen qHTS for inhibitors of ROR gamma transcriptional activity; Drosophila S2 Gal4-VP16 UAS-luciferase, luminescence, 20 h; AID 2546, 2010; 3.5% of 310,000 active; Potency, µM (doses to about 53.6 µM), inactives show top-dose activity, negative = inhibition, hits mostly inhibitors;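 note: Gal4-VP16 expression switched on by copper sulfate through the metallothionein promoter; nearly all actives have a fitted effect of over 50% in size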
KinaseGlo FLuc = Counterscreen for Luciferase (Kinase-Glo TM) Inhibition; Luciferin 4-monooxygenase (Photuris pensylvanica), Q27757; Kinase-Glo luciferase, ATP luminescence, 8 min; Potency, µM (series often up to 38.3 µM), for inactives: top-dose activity change, negative = inhibition, usual class: inhibitors; 0.28% of 200,000 active; AID 1379, 2008; note: nearly all actives have a fitted effect of over 60% in size
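Inhibition of Kinase-Glo luciferase light generation was assessed at 10 uM ATP in pH 7.2 imidazole buffer, with luminescence measured after eight minutes at ambient temperature.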
RORgamma inh = qHTS for inhibitors of ROR gamma transcriptional activity; Nuclear receptor ROR-gamma (Mus musculus), P51450; Drosophila S2 Gal4-RORgamma UAS-luciferase reporter, 20 h; Potency, µM (doses to about 53.6 µM), without a hit: top-dose activity change, negative = inhibition, hits mostly inhibitors; 5.4% of 310,000 active; AID 2551, 2010; note: nearly all actives have a fitted effect of over 60% in size
Target sequence (P51450 whole entry, looked up, the tested form may be a part): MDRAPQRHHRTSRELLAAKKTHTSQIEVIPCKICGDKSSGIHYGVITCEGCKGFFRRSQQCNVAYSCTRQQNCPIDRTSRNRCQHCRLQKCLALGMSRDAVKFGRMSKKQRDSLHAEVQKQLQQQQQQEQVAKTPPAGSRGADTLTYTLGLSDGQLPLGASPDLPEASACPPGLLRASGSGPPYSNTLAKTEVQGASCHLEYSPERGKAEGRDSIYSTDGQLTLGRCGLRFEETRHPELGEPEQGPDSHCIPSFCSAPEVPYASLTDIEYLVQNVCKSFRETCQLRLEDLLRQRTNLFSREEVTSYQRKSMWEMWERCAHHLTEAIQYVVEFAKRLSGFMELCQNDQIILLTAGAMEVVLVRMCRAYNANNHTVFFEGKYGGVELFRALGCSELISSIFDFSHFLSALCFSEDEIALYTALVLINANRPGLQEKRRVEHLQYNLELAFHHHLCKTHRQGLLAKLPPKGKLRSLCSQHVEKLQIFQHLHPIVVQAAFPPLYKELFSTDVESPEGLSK
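Stable Schneider cell line, Gal4 DNA-binding domain fused to ROR gamma, UAS-luciferase. Cmpd 1 hr RT → CuSO4 700 uM final → 20 hr RT → luciferase reagent 10 min → luminescence.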
Numbers without * were called inactive; ? = inconclusive; . = no result shown; [ ] = dose if it differs, or a comment. Calls come from the whole dose curve; as a rule, active = well fitted curve in the direction sought with a large enough effect; inconclusive = small, poorly fitted or top-dose-only effect, or another doubt; inactive = no such curve, though single readings can be large; an effect the other way counts as inactive or inconclusive. % is set by controls: 0 for no effect and ±100 for the full control effect; potency is the fitted concentration of half-maximal effect.

SMILES	Gal4-VP16 FLuc	KinaseGlo FLuc	RORgamma inh
CCOc1ccc(CNC(=S)N/N=C\c2ccc([N+](=O)[O-])cc2)cc1	2.8µM*	-1%	1.3µM*
Cn1nc([N+](=O)[O-])c(C(C#N)c2ccccn2)c(Cl)c1=O (stereo unspecified)	?	-6%	10µM*
CC(=O)C1=C(C)NC(SCC(=O)c2ccc(F)cc2)=C(C#N)C1CC(C)C (stereo unspecified)	7.1µM*	2%	5.6µM*
Cc1csc(NC(=O)c2cc3c(s2)CCC3)n1	8.9µM*	?	2µM*
O=C(N/N=C/c1c[nH]c2ccccc12)c1ccccc1Cl	30%	.	4%
CN(C)/C=N/c1nc(-c2ccc3c(c2)OCO3)cs1	-16%	?	18%
Cc1cccc(Cn2cccc2/C=C2/C(=N)N3C=CSC3=NC2=O)c1	7.9µM*	-4%	8.9µM*
CCN(Cc1ccncc1)C(=S)Nc1ccc(Cl)cc1	-11%	4%	45%
CCc1ccc(C(=O)CSC2=C(C#N)C(c3ccco3)C(C(C)=O)=C(C)N2)cc1 (stereo unspecified)	?	-1%	6.3µM*
CN(C)/C=C(\C#N)C(=O)N/N=C(\CC(=O)C(F)(F)F)c1ccco1	-19%[10 µM]	0%	4.5µM*
COc1cc(NC(=S)NCc2ccco2)cc(OC)c1OC	20µM*	-3%	11µM*
COc1ccc(C2=CC(c3cc(OC)c(OC)c(OC)c3)NC(=S)N2)cc1 (stereo unspecified)	?	-3%	13µM*
CC(C)(CO)[C@H](O)C(=O)NCCCO	-6%[17 µM]	4%[17.1 µM]	12%[16.9 µM]
Cc1ccc(SC/C(O)=C(\C#N)c2nc3ccccc3n2C)cc1	6.3µM*	-1%	7.9µM*
Clc1ccc(-c2nc3sccn3c2/C=N/OCc2ccc(Cl)c(Cl)c2)cc1	-9%	.	20%
CC(C)(C)C(=O)c1sc2nc(-c3cccs3)cc(C(F)(F)F)c2c1N	-9%	-2%	10µM*
O=C(NNC(=O)c1ccc(S(=O)(=O)N2CCCCC2)cc1)c1ccc(F)cc1	-1%	.	-9%
Cc1sc2ncnc(N3CCN(c4ncccn4)CC3)c2c1C	-2%	0%	-23%
CCN(CC(=O)Nc1ccc2c(c1)OCO2)Cc1nc2ccccc2c(=O)[nH]1	7.1µM*	-2%	2.5µM*
Cc1ccc(C(=O)N/C(=C/c2cccnc2)C(=O)N2CCCCCC2)cc1	3%	.	?
Cc1cccc(-n2cc3c(=O)n(C)c(=O)n(C)c3c2)c1	-2%	3%	-1%
Cc1ccc2c(Cl)cc(Cl)c(OCC(=O)O)c2n1	4%	1%	0%
CCCOc1ccc(Cn2c(=O)oc3ccc(C)cc32)cc1	-22%	.	-14%
CC1(C)Cc2c(c(N3CCCCC3)[nH]c(=S)c2C#N)CS1	-4%	1%	0%
CCN(CC)[C@@H](C)CN1c2ccccc2Sc2ccccc21	-2%[17 µM]	-6%[17.1 µM]	0%[2.98 µM]
SMILES	Gal4-VP16 FLuc	KinaseGlo FLuc	RORgamma inh
CCCc1cc(-c2n[nH]c(=S)n2C(C)c2ccccc2)cs1 (stereo unspecified)	7.1µM*	18%	7.1µM*
Cc1nc(-c2c(C(F)(F)F)noc2-c2ccc(O)cc2O)cs1	-26%	1%	80%
O=C(NCc1ccc(Cl)cc1)c1cc(=O)[nH]c2ccccc12	-2%	.	5%
O=C(CN1C(=O)NC2(CCCC2)C1=O)Nc1cccc(Cl)c1	20%	.	28%
COc1ccc(S(=O)(=O)NN(C)C(=O)c2nn(-c3ccccc3)ccc2=O)cc1	5%	3%	10%
CCNC(=S)Nc1ccc(Cl)c([N+](=O)[O-])c1	11%	3%	-25%
COc1ccc(Cl)cc1S(=O)(=O)NC(C)C(=O)NCc1cccnc1 (stereo unspecified)	-3%	.	2%
CCCOc1cccc(C(=O)NC(=S)Nc2ccc(N3CCN(C)CC3)cc2)c1	-8%[10 µM]	1%	-16%
c1cnc2nc(-c3ccc4c(c3)OCO4)cn2c1	-26%	?	-23%
Cc1cc(C(=O)N/N=C/c2cccc3ccccc23)c(C)o1	-5%	.	?
C=C[C@@]1(C)CC(=O)[C@@]2(O)[C@@]3(C)[C@@H](O)CCC(C)(C)[C@@H]3[C@H](O)[C@H](OC(C)=O)[C@@]2(C)O1	-7%	-1%	-2%
CCN(Cc1ccccc1)C(=O)c1ccc(Cl)cc1[N+](=O)[O-]	-3%	-1%	9%
N/C(=N\OC(=O)c1ccc(Cl)c(Cl)c1)c1ccccn1	?	-12%	?
CCOC(=O)c1ccc(Nc2ncccc2[N+](=O)[O-])cc1	-23%	-14%	7%
O=C(NCc1ccc(Cl)cc1)c1ccc(Br)o1	-13%	1%[39.9 µM]	38%
CCOc1ccc(NC(=O)CSc2ccc3nnc(-c4ccccn4)n3n2)cc1	1%	.	0%
CSc1cccc(NC(N)=S)c1	-1%	.	-41%
C=CCn1c(SCC(N)=O)nc2sc3c(c2c1=O)CCC3	?	.	-37%
COc1ccc2nc(Sc3c([N+](=O)[O-])nc(C)n3Cc3ccccc3)[nH]c2c1	-25%	0%	?
Cc1cc(=O)oc2cc(OCC(=O)N3CCC(O)CC3)c(Cl)cc12	1%	.	-19%
COc1ccccc1-n1c(-c2ccccc2)c[n+]2c1CCc1ccccc1-2	8.9µM*	0%	?
Cc1cc(NC(=O)CSc2nnc3ccccn23)no1	10%	-2%	-2%

Screens from PubChem BioAssay.
